# Measurements from PubChem BioAssay (NCATS).
# Inconclusive results are not listed. Entries that show only a call come without a potency. A number with no mark means an inactive call. Activity calls are given as the source filed them. Calls follow the shape of the dose curve; as a rule, active = well fitted curve in the direction sought with a large enough effect; inconclusive = small, poorly fitted or top-dose-only effect, or another doubt; inactive = no such curve, though single readings can be large; an effect the other way counts as inactive or inconclusive.
# What was measured:
# W2 = assay: qHTS profiling for inhibitors of Plasmodium falciparum proliferation (AID 504749); also: nearly all actives have a fitted effect of over 60% in size; details: P. falciparum in erythrocytes, SYBR Green DNA, 72 h; series mostly up to 28.7 µM
# Summary of the method: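 In a 72 h erythrocytic culture (37 C, humidified, 5% CO2) at 2.5% hematocrit and 0.3% starting parasitemia, compounds were tested; SYBR Green I in detergent lysis buffer stained parasite DNA overnight.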
# CRL-7250 = normal cell line; assay: Cytotoxic Profiling of Annotated Libraries Using Quantitative High-Throughput Screening (AID 1296008); details: Five cell lines viability, CellTiter-Glo ATP luminescence, 48-72 h; max response: stronger effect = lower value; also: nearly all actives have a fitted effect of over 60% in size
# Summary of the method: (§1)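 Cytotoxicity was measured as CellTiter-Glo ATP luminescence, read after 10 min at room temperature. Compound treatment of the cells lasted 48 or 72 hr at 37 degrees Celsius in a qHTS format.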
# HEK293 = assay: as above; details: Five cell lines viability, CellTiter-Glo ATP luminescence, 48-72 h; max response: stronger effect = lower value
# Summary of the method: as §1
# HaCat [1] = assay: as above; details: Five cell lines viability, CellTiter-Glo ATP luminescence, 48-72 h; max response: stronger effect = lower value
# Summary of the method: as §1
# NIH3T3 [2] = assay: as above; details: Five cell lines viability, CellTiter-Glo ATP luminescence, 48-72 h; max response: stronger effect = lower value
# Summary of the method: as §1
# MCC-13 = assay: qHTS assay to identify novel small-molecules to repurpose for Merkel cell carcinoma treatment (AID 1296009); details: MCC and control cell lines, CellTiter-Glo viability, 72 h; series mostly up to 46 µM; also: nearly all actives have a fitted effect of over 60% in size
# Summary of the method: (§2)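 Cell viability measured by CellTiter-Glo following 72 hr compound treatment at 37 degree celsius, with NPC and MIPE libraries tested in 8- and 11-point concentration series.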
# MCC-26 = assay: as above; details: MCC and control cell lines, CellTiter-Glo viability, 72 h; series mostly up to 46 µM
# Summary of the method: as §2
# MKL-1 = assay: as above; details: MCC and control cell lines, CellTiter-Glo viability, 72 h; series mostly up to 46 µM
# Summary of the method: as §2
# MKL-2 = assay: as above; details: MCC and control cell lines, CellTiter-Glo viability, 72 h; series mostly up to 46 µM
# Summary of the method: as §2
# UISO = assay: as above; details: MCC and control cell lines, CellTiter-Glo viability, 72 h; series mostly up to 46 µM
# Summary of the method: as §2
# WaGa = assay: as above; details: MCC and control cell lines, CellTiter-Glo viability, 72 h; series mostly up to 46 µM
# Summary of the method: as §2
# C33A = assay: Primary qHTS to identify gynecologic anti-cancer compounds using libraries of approved drugs and bioactive compounds (AID 1345084); details: Gynecologic cancer cell panel viability, ATPlite luminescence, 48 h; series mostly up to 57.5 µM; also: nearly all actives have a fitted effect of over 55% in size
# Summary of the method: (§3)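 Five-point cytotoxicity, 48 h drug exposure at 37 C, 5% CO2, on cells seeded 16 h beforehand. ATP content read by ATPlite luminescence.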
# CAOV3 = assay: as above; details: Gynecologic cancer cell panel viability, ATPlite luminescence, 48 h; series mostly up to 57.5 µM
# Summary of the method: as §3
# CASKI = assay: as above; details: Gynecologic cancer cell panel viability, ATPlite luminescence, 48 h; series mostly up to 57.5 µM
# Summary of the method: as §3
# Es-2 = assay: as above; details: Gynecologic cancer cell panel viability, ATPlite luminescence, 48 h; series mostly up to 57.5 µM
# Summary of the method: as §3
# HeLa = assay: as above; details: Gynecologic cancer cell panel viability, ATPlite luminescence, 48 h; series mostly up to 57.5 µM
# Summary of the method: as §3
# KB-3-1 = assay: Cytotoxic Profiling of Annotated Libraries Using Quantitative High-Throughput Screening (AID 1296008); details: Five cell lines viability, CellTiter-Glo ATP luminescence, 48-72 h; max response: stronger effect = lower value; also: nearly all actives have a fitted effect of over 60% in size
# Summary of the method: as §1
# HACAT [3] = assay: qHTS assay to identify novel small-molecules to repurpose for Merkel cell carcinoma treatment (AID 1296009); details: MCC and control cell lines, CellTiter-Glo viability, 72 h; at 44.8 µM (top of the series) unless noted; also: nearly all actives have a fitted effect of over 60% in size
# Summary of the method: as §2
# NIH3T3 [4] = assay: as above; details: MCC and control cell lines, CellTiter-Glo viability, 72 h; at 44.8 µM (top of the series)
# Summary of the method: as §2
# Potency is read from the fitted curve at half-maximal effect.
smiles,measurement,setting,value
Cc1ccccc1OCC(O)CO (stereo unspecified),Potency,W2,inactive
same,outcome,CRL-7250,inactive
same,max response,HEK293,-6.66%
same,max response,HaCat [1],0.0907%
same,max response,NIH3T3 [2],-27.4%
same,Potency,MCC-13,inactive
same,Potency,MCC-26,inactive
same,Potency,MKL-1,inactive
same,Potency,MKL-2,inactive
same,Potency,UISO,inactive
same,Potency,WaGa,inactive
same,Potency,C33A,inactive
same,Potency,CAOV3,inactive
same,Potency,CASKI,inactive
same,Potency,Es-2,inactive
same,Potency,HeLa,inactive
COc1cc(O)c(C(=O)c2ccccc2)cc1S(=O)(=O)O,Potency,W2,7570 nM (active)
same,max response,CRL-7250,1.74%
same,max response,HEK293,-6.68%
same,max response,HaCat [1],-4.69%
same,max response,KB-3-1,-4.48%
same,max response,NIH3T3 [2],1.08%
same,Potency,MCC-13,inactive
same,Potency,MKL-1,inactive
same,Potency,MKL-2,inactive
same,Potency,UISO,inactive
same,Potency,C33A,inactive
same,Potency,CAOV3,inactive
same,Potency,CASKI,inactive
same,Potency,Es-2,inactive
same,Potency,HeLa,inactive
Nc1nc(Cl)nc2c1ncn2[C@@H]1O[C@H](CO)[C@@H](O)[C@@H]1F,Potency,CRL-7250,596 nM (active)
same,Potency,HEK293,1500 nM (active)
same,Potency,HaCat [1],1060 nM (active)
same,max response,KB-3-1,2.36%
same,Potency,NIH3T3 [2],1190 nM (active)
same,Potency,MCC-26,3760 nM (active)
same,Potency,MKL-1,119 nM (active)
same,Potency,WaGa,94.4 nM (active)
same,Potency,CAOV3,1120 nM (active)
same,Potency,Es-2,316 nM (active)
same,Potency,HeLa,inactive
CC(C)(C)NCC(O)COc1cccc2c1C[C@H](O)[C@H](O)C2 (stereo partly specified),outcome,CRL-7250,inactive
same,max response,HEK293,-3.77%
same,outcome,HaCat [1],inactive
same,max response,NIH3T3 [2],-4.22%
same,outcome,HACAT [3],inactive
same,Potency,MCC-13,inactive
same,Potency,MCC-26,inactive
same,Potency,MKL-1,inactive
same,Potency,MKL-2,inactive
same,Potency,UISO,inactive
same,Potency,WaGa,inactive
same,Potency,C33A,inactive
same,Potency,CAOV3,inactive
same,Potency,CASKI,inactive
same,Potency,Es-2,inactive
same,Potency,HeLa,inactive
CC(C)Cc1ccc(CC(=O)O)cc1,Potency,W2,inactive
same,max response,CRL-7250,2.76%
same,max response,HEK293,-6.81%
same,max response,HaCat [1],-0.56%
same,max response,KB-3-1,-9.62%
same,max response,NIH3T3 [2],2.82%
same,Potency,MCC-13,inactive
same,Potency,MKL-1,inactive
same,Potency,MKL-2,inactive
same,Potency,UISO,inactive
same,Potency,WaGa,inactive
same,Potency,C33A,inactive
same,Potency,CAOV3,inactive
same,Potency,CASKI,inactive
same,Potency,Es-2,inactive
same,Potency,HeLa,inactive
C=C1c2cccc(O)c2C(O)=C2C(=O)[C@]3(O)C(O)=C(C(N)=O)C(=O)[C@@H](N(C)C)[C@@H]3[C@@H](O)[C@H]12,outcome,CRL-7250,inactive
same,max response,HEK293,-1.35%
same,max response,HaCat [1],-8.16%
same,max response,KB-3-1,-4.44%
same,outcome,NIH3T3 [2],inactive
same,Potency,MCC-13,inactive
same,Potency,MKL-1,inactive
same,outcome,NIH3T3 [4],inactive
same,Potency,UISO,inactive
same,Potency,WaGa,inactive
same,Potency,C33A,inactive
same,Potency,CASKI,inactive
same,Potency,Es-2,inactive
same,Potency,HeLa,inactive
O=C(O)P(=O)(O)O,Potency,W2,inactive
same,outcome,CRL-7250,inactive
same,max response,HEK293,0.892%
same,max response,HaCat [1],-5.53%
same,max response,NIH3T3 [2],4.83%
same,Potency,MCC-13,inactive
same,Potency,MCC-26,inactive
same,Potency,MKL-1,inactive
same,Potency,MKL-2,inactive
same,Potency,UISO,inactive
same,Potency,WaGa,inactive
same,Potency,C33A,inactive
same,Potency,CAOV3,inactive
same,Potency,CASKI,inactive
same,Potency,Es-2,inactive
same,Potency,HeLa,inactive
C[C@H]1O[C@@H](O[C@H]2CC[C@@]3(C)[C@H](CC[C@@H]4[C@@H]3C[C@@H](O)[C@]3(C)[C@@H](C5=CC(=O)OC5)CC[C@]43O)C2)C[C@H](O)[C@@H]1O[C@H]1C[C@H](O)[C@H](O[C@H]2C[C@H](O)[C@H](O[C@@H]3O[C@H](CO)[C@@H](O)[C@H](O)[C@H]3O)[C@@H](C)O2)[C@@H](C)O1,Potency,CRL-7250,211 nM (active)
same,Potency,HEK293,188 nM (active)
same,Potency,HaCat [1],596 nM (active)
same,Potency,KB-3-1,259 nM (active)
same,Potency,MCC-13,335 nM (active)
same,Potency,MCC-26,668 nM (active)
same,Potency,MKL-1,531 nM (active)
same,Potency,MKL-2,299 nM (active)
same,Potency,UISO,299 nM (active)
same,Potency,C33A,282 nM (active)
same,Potency,CAOV3,501 nM (active)
same,Potency,CASKI,1580 nM (active)
same,Potency,Es-2,447 nM (active)
same,Potency,HeLa,355 nM (active)
CCCCNC(=O)NS(=O)(=O)c1ccc(N)cc1,Potency,W2,inactive
same,max response,CRL-7250,-16.6%
same,max response,HEK293,2.1%
same,max response,HaCat [1],3.3%
same,max response,NIH3T3 [2],-1.55%
same,Potency,MCC-13,inactive
same,Potency,MCC-26,inactive
same,Potency,MKL-1,inactive
same,Potency,MKL-2,inactive
same,Potency,UISO,inactive
same,Potency,WaGa,inactive
same,Potency,C33A,inactive
same,Potency,CAOV3,inactive
same,Potency,CASKI,inactive
same,Potency,Es-2,inactive
same,Potency,HeLa,inactive
CC(=O)Nc1ncc([N+](=O)[O-])s1,Potency,W2,inactive
same,max response,CRL-7250,2.19%
same,max response,HEK293,0.687%
same,max response,HaCat [1],4.2%
same,max response,KB-3-1,1.85%
same,max response,NIH3T3 [2],4.2%
same,Potency,MCC-13,inactive
same,Potency,MKL-1,inactive
same,Potency,MKL-2,inactive
same,Potency,UISO,inactive
same,Potency,WaGa,inactive
same,Potency,C33A,inactive
same,Potency,CAOV3,inactive
same,Potency,CASKI,inactive
same,Potency,Es-2,inactive
same,Potency,HeLa,inactive
CCNC(=O)NCc1cccc(Cl)c1,Potency,W2,inactive
same,outcome,CRL-7250,inactive
same,max response,HEK293,4.87%
same,max response,HaCat [1],-5.45%
same,max response,NIH3T3 [2],0.416%
same,Potency,MCC-13,inactive
same,Potency,MCC-26,inactive
same,Potency,MKL-1,inactive
same,Potency,MKL-2,inactive
same,Potency,UISO,inactive
same,Potency,WaGa,inactive
same,Potency,C33A,inactive
same,Potency,CAOV3,inactive
same,Potency,CASKI,inactive
same,Potency,Es-2,inactive
same,Potency,HeLa,inactive
NCCNc1cccc2ccccc12,max response,CRL-7250,-3.59%
same,max response,HEK293,-7.17%
same,max response,HaCat [1],-24.9%
same,max response,NIH3T3 [2],0.794%
same,Potency,MCC-13,inactive
same,Potency,MCC-26,inactive
same,Potency,UISO,inactive
same,Potency,C33A,inactive
same,Potency,CASKI,inactive
same,Potency,Es-2,inactive
same,Potency,HeLa,inactive
Cc1c(-c2ccccc2)oc2c(C(=O)OCCN3CCCCC3)cccc2c1=O,Potency,W2,inactive
same,max response,CRL-7250,-1.78%
same,max response,HEK293,-20.2%
same,max response,HaCat [1],3.56%
same,max response,KB-3-1,-3.83%
same,max response,NIH3T3 [2],3.38%
same,Potency,MCC-13,inactive
same,Potency,MKL-1,inactive
same,Potency,MKL-2,inactive
same,Potency,UISO,inactive
same,Potency,WaGa,inactive
same,Potency,C33A,inactive
same,Potency,CAOV3,inactive
same,Potency,CASKI,inactive
same,Potency,Es-2,inactive
same,Potency,HeLa,inactive
O=C(Oc1cccc2cccnc12)c1ccccc1,max response,CRL-7250,-27.3%
same,max response,HEK293,-102%
same,max response,HaCat [1],-16.2%
same,max response,KB-3-1,6.72%
same,Potency,MKL-1,inactive
same,Potency,CASKI,inactive
same,Potency,Es-2,inactive
same,Potency,HeLa,inactive
C/C=C/c1ccc(O)c(OC)c1,Potency,W2,inactive
same,max response,CRL-7250,-0.654%
same,max response,HEK293,-2.94%
same,outcome,HaCat [1],inactive
same,max response,NIH3T3 [2],-0.28%
same,outcome,HACAT [3],inactive
same,Potency,MCC-13,inactive
same,Potency,MCC-26,inactive
same,Potency,MKL-1,inactive
same,Potency,UISO,inactive
same,Potency,WaGa,inactive
same,Potency,C33A,inactive
same,Potency,CASKI,inactive
same,Potency,Es-2,inactive
same,Potency,HeLa,inactive
